The source of these data is PubChem BioAssay AID1434 (Sanford-Burnham Center for Chemical Genomics, 2008).

The inhibition is the drop in the measured response relative to a control, in per cent.

In all, about 220,000 compounds went through this assay and about 1,600 (0.73%) were called active.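 Rule for the calls: active = mean inhibition across duplicate retests at 20 µM reaching about 50% (limit read from the data); inactive = the rest, inconclusive results apart.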 The entries come from a sample that favours actives as a whole.

This assay concerns the target Runt-related transcription factor 1 (Homo sapiens) + Core-binding factor subunit beta (Homo sapiens) (UniProt Q01196+Q13951). Kind of assay: disruptors of Runt domain/CBFb-SMMHC interaction – biochemical, FRET, Cerulean-Runt, Venus-CBFb-SMMHC, uHTS, primary screen (AID 1434).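 Note: 0% = DMSO wells and 100% = wells with excess untagged CBFb-SMMHC; inhibitors lower the FRET ratio by blocking Runt binding to CBFb-SMMHC.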 Conditions: Cerulean-Runt/Venus-CBFb-SMMHC FRET ratio 530/480, 1 h, at 20 µM, stronger effect = higher value.

Chain of Runt-related transcription factor 1 (Homo sapiens) + Core-binding factor subunit beta (Homo sapiens) (Q01196 whole entry, looked up, the tested form may be a part): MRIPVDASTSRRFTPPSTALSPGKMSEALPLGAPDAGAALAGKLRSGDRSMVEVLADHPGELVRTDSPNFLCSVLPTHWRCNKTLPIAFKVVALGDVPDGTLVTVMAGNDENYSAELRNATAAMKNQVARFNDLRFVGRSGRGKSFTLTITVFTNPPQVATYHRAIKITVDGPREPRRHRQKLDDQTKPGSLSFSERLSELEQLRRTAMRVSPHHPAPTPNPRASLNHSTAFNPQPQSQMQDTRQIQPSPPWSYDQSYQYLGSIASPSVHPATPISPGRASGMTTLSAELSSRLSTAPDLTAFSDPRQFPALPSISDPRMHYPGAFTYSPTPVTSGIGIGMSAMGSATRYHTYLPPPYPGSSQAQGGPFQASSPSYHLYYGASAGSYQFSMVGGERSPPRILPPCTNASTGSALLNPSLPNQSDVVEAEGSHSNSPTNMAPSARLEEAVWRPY
Chain of Runt-related transcription factor 1 (Homo sapiens) + Core-binding factor subunit beta (Homo sapiens) (Q13951 whole entry, looked up, the tested form may be a part): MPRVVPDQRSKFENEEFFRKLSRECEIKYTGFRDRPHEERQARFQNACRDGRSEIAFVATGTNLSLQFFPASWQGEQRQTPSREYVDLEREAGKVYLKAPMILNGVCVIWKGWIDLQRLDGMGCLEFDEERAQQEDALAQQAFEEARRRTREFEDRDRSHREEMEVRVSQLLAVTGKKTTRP

On to `Cc1c(CCC(=O)O)c(=O)oc2cc3occ(-c4ccccc4)c3cc12`, for which the inhibition is -3.4% (inactive).
With `Cc1cc(C)n(CC(C)NCc2c(C(=O)N3CCOCC3)nc3c(C)cccn23)n1` (stereo not drawn), the inhibition is -0.8% (inactive).
For the compound `O=[N+]([O-])c1ccc(N2CCNCC2)cc1NCc1cccnc1`, the inhibition is -3.2% (inactive).
`CCOC(=O)c1c(NC(=S)Nc2ccccc2)sc2c1CCN(C)C2`: the inhibition is 159% (active). Besides, where the note is “retest duplicate average”, the inhibition was 140%.
For the compound `O=c1[nH]c(CN2CCN(S(=O)(=O)c3ccc4c(c3)OCCO4)CC2)nc2sc3c(c12)CCCC3`, the inhibition is -6.3% (inactive).
In the case of `CC(=O)N1CCN(S(=O)(=O)c2cccc(C(=O)NC3CCC(C)CC3)c2)CC1` (stereo not drawn), the inhibition is 4.4% (inactive).
Regarding `Cc1cc(=O)[nH]c(N/N=C/c2c(C)nn(-c3ccccc3Cl)c2Cl)n1`, the inhibition is -3% (inactive).
The same measure, in the same setting: the value for `COc1ccc(C(C(=O)NC2CCCCC2)N(C(=O)CCl)c2ccccc2Cl)cc1` (stereo not drawn) was -1.2% (inactive); that for `COc1cccc(/C=C/c2ccc3ccccc3n2)c1OC(C)=O` was -3.2% (inactive).
Regarding `CCCCN1C(=O)/C(=C/C=C2/C=Cc3ccccc3N2CC)SC1=S`, the inhibition was -1.7% (inactive).
On to `COc1ccc(/C=N/NC(=O)c2cccc(C(F)(F)F)c2)cc1`, for which the inhibition was 1.4% (inactive).
For the compound `CC(=O)c1cc(C#N)c(SCC(=O)Nc2nccs2)nc1C`, the inhibition was -3.8% (inactive).
Consider `COc1ccc(N2C(=O)C(O)C2c2ccc(C)cc2)cc1` (stereo not drawn), for which the inhibition is 1.6% (inactive).
Regarding `COc1ccc(C2C(C#N)=C(N)Oc3cc(N)ccc32)cc1OC` (stereo not drawn), the inhibition is 102% (active). The inhibition (retest duplicate average) was determined as 108%.
Consider `CCOc1ccc2nc(N3CCCN(C(=O)Nc4ccccc4C)CC3)c(C#N)cc2c1`, for which the inhibition is 61.6% (active). For the setting “retest duplicate average”, the inhibition worked out at 71.5%.
As to `COCCCNC(=S)NCCNc1nc2cc(C)c(C)cc2cc1C#N`, the inhibition is 88.8% (active). For the same compound, the inhibition (retest duplicate average) is 125%.
In the case of `COc1ccc(C(=O)N/N=C2\CCS(=O)(=O)c3ccc(F)cc32)cc1OC`, the inhibition was -4.7% (inactive).
On the same count and under the same terms, the same measure for `COCCCNC(=S)NC(=O)c1ccc([N+](=O)[O-])cc1`: 4.6% (inactive).
On to `COc1ccc(C2/C=C\CN(CC(C)C)CC(=O)N2Cc2ccc(F)cc2)cc1` (stereo not drawn), for which the inhibition was 0.3% (inactive).
As to `CCN(CC)CCn1c(/N=C/c2cc(Br)ccc2O)nc2ccccc21`, the inhibition was -10.6% (inactive).
On the same count and under the same terms, the same measure for `N#CC1=C(N)OC2=C(C(=O)CCC2)C1C1CC=CCC1` (stereo not drawn): 4.6% (inactive); for `COc1ccccc1N1N=C(c2cccs2)CC1c1ccccc1` (stereo not drawn): 48% (inactive); for `O=C(CC1CCCCC1)NCc1ccc(F)cc1`: -2% (inactive).
For `CC(C)n1c(-c2cccs2)nc2ccccc21`, the inhibition was 1.6% (inactive).
In the case of `COC(=O)C1=C(C)OC(N)=C(C#N)C1c1cc(OC)ccc1OC` (stereo not drawn), the inhibition was -18.1% (inactive).
Regarding `CCn1c(NC(=O)c2ccccc2)c(-c2cccs2)c(=O)c2ccccc21`, the inhibition is 2.4% (inactive).
As for `CCc1ccc(CNC(=O)C2CC(=O)N(CCc3ccc(C)cc3)C2)cc1` (stereo not drawn), the inhibition is -1.7% (inactive).
For `CCOC(=O)C(=CNNc1ccsc1C(=O)OC)C(=O)OCC`, the inhibition is -1.9% (inactive).
Same read-out and setting: the value for `Cc1ccnc(Nc2nc3ccccc3s2)n1` was -5.4% (inactive).
As to `CCCNC(=O)c1c(N)n(-c2ccc(S(N)(=O)=O)cc2)c2nc3ccccc3nc12`, the inhibition is 80.5% (active). Further, for the setting “retest duplicate average”, the inhibition worked out at 104%.
As for `Cc1cc(C)c2nc(SCCC#N)nc(C)c2c1`, the inhibition is -2.1% (inactive).
For the compound `COc1ccc(CCn2c(=N)c(C(=O)NCc3ccco3)cc3c(=O)n4cccc(C)c4nc32)cc1`, the inhibition was 142% (active). Where the note is “retest duplicate average”, the inhibition was determined as 170%.
In the case of `C=CCn1c(COc2ccccc2)nnc1SCC(=O)NCC(=O)OCC`, the inhibition is 0.8% (inactive).
Still for that read-out and setting: the value for `COCc1[nH]nc2c1C(C1C=CCCC1)C(C#N)=C(N)O2` (stereo not drawn) was 3.6% (inactive); that for `C=CCNC(=O)COC(=O)c1ccccc1C(=O)N(C)C1CCCCC1` was -5.7% (inactive).
Consider `Cc1ccc(NC(=O)C2(N3CCC3=O)CCCCC2)cc1`, for which the inhibition was 3.4% (inactive).
On to `CCC(C)NC(=O)c1c(N)n(/N=C/c2cccs2)c2nc3ccccc3nc12` (stereo not drawn), for which the inhibition is -0.5% (inactive).
For the compound `c1ccc(-n2nnnc2-c2cccnc2)cc1`, the inhibition is -4.7% (inactive).
With `CCCC(=O)Nc1nnc(-c2ccccc2)o1`, the inhibition is 0.5% (inactive).
As for `N#Cc1c(C(F)(F)F)cc(-c2cccs2)nc1N1CCCCC1`, the inhibition was 82.5% (active). For the same compound, the inhibition (retest duplicate average) was 79.2%.
Take `Cc1cc(C)n(C(=O)CCNC(=O)c2ccccc2Cl)n1`: the inhibition was 8.8% (inactive).
`CCCC(=O)N1c2ccccc2NC2=C(C(=O)CCC2)C1c1ccc(F)cc1` (stereo not drawn): the inhibition is -4.3% (inactive).
As for `N#Cc1c(C(F)(F)F)cc(-c2ccc(Cl)cc2)nc1SCC(=O)O`, the inhibition was 0.8% (inactive).
Take `O=C(NCc1ccco1)c1cccn2c(=O)c3c4c(sc3nc12)CCCC4`: the inhibition is 0.4% (inactive).
Still for that read-out and setting: the value for `CC(C)=C1C2CCC1C1C(=O)N(NC(=O)c3ccco3)C(=O)C21` (stereo not drawn) was -1.2% (inactive); that for `O=C(O)CC/C(=N\NC(=O)c1ccc(F)cc1)c1ccc(Br)cc1` was -4.7% (inactive).
For the compound `CC(C)(C)c1ccc(C(=O)NCCn2c(N)c(C#N)c3nc4ccccc4nc32)cc1`, the inhibition is 114% (active). In addition, the inhibition (retest duplicate average) worked out at 128%.
`NC(=O)c1c(NC(=O)CSc2nc(N)cc(=O)[nH]2)sc2c1CCCC2`: the inhibition is -8.6% (inactive).
For `CC1CC(C)CN(S(=O)(=O)c2cccc(C(=O)N3C(=O)c4cccc(N)c4C3=O)c2)C1` (stereo not drawn), the inhibition was 61.6% (active). In addition, the inhibition (retest duplicate average) was found to be 72.9%.
With `CC(=O)Nc1cc2ccc(OC(C)=O)cc2oc1=O`, the inhibition is 58.6% (active). For the same compound, the inhibition (retest duplicate average) stood at 119%.
In the case of `CCn1c(=N)c(C(=O)NCCCOC)cc2c(=O)n3cccc(C)c3nc21`, the inhibition was 58.1% (active). Also, the inhibition (retest duplicate average) was determined as 72.9%.
For the compound `COC(=O)C1=CN(C)C=C(C(=O)OC)C1c1ccc(Cl)cc1Cl`, the inhibition was 60.9% (active). The inhibition (retest duplicate average) amounted to 91.8%.
On to `OC(COCC1COc2ccccc2O1)CN1CCN(c2ccc(F)cc2)CC1` (stereo not drawn), for which the inhibition was 0.5% (inactive).
As to `COCCCn1c2nc3ccccc3nc2c2c(=O)n(Cc3ccc(Cl)cc3)c(C)nc21`, the inhibition is 7.3% (inactive).
Consider `CCOC(=O)C1=C(N)N(c2ccc(C)cc2)C2=C(C(=O)CCC2)C1c1cccs1` (stereo not drawn), for which the inhibition was -7.1% (inactive).
On the same count and under the same terms, the same measure for `CC(C)(C)c1ccc(C(=O)NCC(=O)OCN2C(=O)c3ccccc3C2=O)cc1`: 4.7% (inactive).
Same read-out and setting: the same measure for `CC(=O)Nc1cccc([N+](=O)[O-])c1`: 0.2% (inactive); for `COc1ccc(-c2cc3ccc(OCc4nn[nH]n4)cc3oc2=O)cc1`: 16.9% (inactive); for `Cc1ccc(C)c(Cn2nnc3c(=O)[nH]c(C(=O)Nc4ccc(F)cc4)nc32)c1`: 1.2% (inactive).
With `O=C(CSc1ncn[nH]1)Nc1nsc(-c2ccccc2)n1`, the inhibition was 3.7% (inactive).
`O=C(CN1CCc2ccccc21)NC(c1ccccc1)c1ccccc1`: the inhibition is -0.8% (inactive).
